Laboratory results from PubChem BioAssay (Tox21).
Inconclusive results are not listed. Activity calls are given as the source filed them. Unless noted, calls follow the shape of the dose curve; as a rule, active = well fitted curve in the direction sought with a large enough effect in the repeat runs; inconclusive = weak or mixed curves; inactive = no such curve, though single readings can be large; an effect the other way counts as inactive or inconclusive.

Key:
[1] = qHTS assay to identify small molecule antagonists of the glucocorticoid receptor (GR) signaling pathway - cell viability counter screen (AID 720693); also: nearly all actives have a fitted effect of over 55% in size
[2] = qHTS assay for identifying genotoxic compounds that show differential cytotoxicity against isogenic chicken DT40 cell lines with known DNA damage response pathways - Rev3 mutant cell line (AID 743014); also: nearly all actives have a fitted effect of over 55% in size
[3] = qHTS assay for identifying genotoxic compounds that show differential cytotoxicity against isogenic chicken DT40 cell lines with known DNA damage response pathways - Rad54/Ku70 mutant cell line (AID 743015); also: nearly all actives have a fitted effect of over 60% in size
[4] = qHTS assay to identify small molecule antagonists of the androgen receptor (AR) signaling pathway - cell viability counter screen (AID 743033; also: nearly all actives have a fitted effect of over 45% in size)
[5] = target: Androgen receptor (Homo sapiens) (UniProt P10275); assay: qHTS assay to identify small molecule antagonists of the androgen receptor (AR) signaling pathway (AID 743035; active = well fitted inhibition curve with a large enough effect in the signal ratio in the repeat runs, not every such curve was filed as active; the % refers to the signal ratio)
Chain of Androgen receptor (Homo sapiens) (P10275 whole entry, looked up): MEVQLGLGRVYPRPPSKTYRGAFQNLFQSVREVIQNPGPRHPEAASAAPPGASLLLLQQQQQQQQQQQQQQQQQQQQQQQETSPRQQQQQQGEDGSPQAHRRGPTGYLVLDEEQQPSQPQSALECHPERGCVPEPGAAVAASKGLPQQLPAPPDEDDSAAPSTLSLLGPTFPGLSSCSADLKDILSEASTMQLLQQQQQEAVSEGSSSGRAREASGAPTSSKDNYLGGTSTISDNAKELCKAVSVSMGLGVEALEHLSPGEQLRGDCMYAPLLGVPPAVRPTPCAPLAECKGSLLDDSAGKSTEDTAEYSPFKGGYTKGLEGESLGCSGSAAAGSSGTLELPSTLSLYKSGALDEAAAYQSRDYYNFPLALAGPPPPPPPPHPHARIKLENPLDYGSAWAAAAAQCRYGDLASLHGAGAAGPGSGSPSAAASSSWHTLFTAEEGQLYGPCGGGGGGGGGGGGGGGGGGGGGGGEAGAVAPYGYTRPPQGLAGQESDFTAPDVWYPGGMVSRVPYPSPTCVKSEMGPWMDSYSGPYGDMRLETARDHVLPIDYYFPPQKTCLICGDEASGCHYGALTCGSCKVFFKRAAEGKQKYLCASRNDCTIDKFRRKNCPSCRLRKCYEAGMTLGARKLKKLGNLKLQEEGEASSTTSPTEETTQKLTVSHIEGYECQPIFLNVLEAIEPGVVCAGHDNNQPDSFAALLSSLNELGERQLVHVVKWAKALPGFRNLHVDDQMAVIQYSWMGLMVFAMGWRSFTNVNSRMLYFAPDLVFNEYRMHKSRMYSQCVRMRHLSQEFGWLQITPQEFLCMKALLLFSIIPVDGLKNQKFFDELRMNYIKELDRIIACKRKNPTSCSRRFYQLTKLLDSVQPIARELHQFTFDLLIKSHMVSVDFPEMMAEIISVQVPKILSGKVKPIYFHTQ
Outline: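 Beta-lactamase FRET read (2 h RT incubation with LiveBLAzer B/G) following 16 h of compound plus R1881 treatment of AR-UAS-bla HEK293 cells, which had been pre-incubated 4 h at 37C.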

[6] = target: Androgen receptor (Homo sapiens) (UniProt P10275); assay: qHTS assay to identify small molecule agonists of the androgen receptor (AR) signaling pathway (AID 743036; active = well fitted activation curve with a large enough effect in the signal ratio in the repeat runs, with a control signal flat, not every such curve was filed as active; the % refers to the signal ratio)
Outline: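 AR-bla HEK293 cells, 2,000/well; 4 h preincubation 37C/5% CO2; compound (DMSO) 16 h at 37C; LiveBLAzer B/G FRET substrate 2 h RT; fluorescence intensity read-out.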

[7] = target: Androgen receptor (Homo sapiens) (UniProt P10275); assay: qHTS assay to identify small molecule agonists of the androgen receptor (AR) signaling pathway using the MDA cell line (AID 743040; also: nearly all actives have a fitted effect of over 20% in size)
Outline: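 Luminescence from ONE-Glo, read after 30 min at room temperature, reflects MMTV-driven luciferase in MDA-kb2 cells (AR- and GR-responsive). Treatment lasted 16 h at 37C, 0% CO2.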

[8] = qHTS assay to identify small molecule antagonists of the androgen receptor (AR) signaling pathway using the MDA cell line - cell viability counter screen (AID 743041; also: nearly all actives have a fitted effect of over 45% in size)
Outline: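 Viability counter screen run alongside the AR antagonist reporter: cells seeded 5 h before compound, R1881 added, 16 h incubation at 37C without CO2, fluorescent CellTiter-Fluor signal quantified.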

[9] = target: Androgen receptor (Homo sapiens) (UniProt P10275); assay: qHTS assay to identify small molecule antagonists of the androgen receptor (AR) signaling pathway using the MDA cell line (AID 743042; also: nearly all actives have a fitted effect of over 55% in size)
Outline: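 MDA-kb2 cells (human breast carcinoma, stably carrying an MMTV-luciferase reporter responsive to AR and GR) were plated at 3,000 cells/well and preincubated 5 hr at 37C, then given compound plus R1881 agonist for 16 h. ONE-Glo luminescence was read.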

[10] = qHTS assay to identify small molecule antagonists of the thyroid receptor (TR) signaling pathway - cell viability counter screen (AID 743064); also: nearly all actives have a fitted effect of over 50% in size
Outline: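 GH3.TRE-Luc cells, 4 h pre-plating; cpd + T3 1 nM final; 37 °C 23.5 h; CellTiter-Fluor 30 min; fluorescence read.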

[11] = qHTS assay to identify small molecule antagonists of the thyroid receptor (TR) signaling pathway (AID 743065); also: series mostly up to about 70 µM; nearly all actives have a fitted effect of over 55% in size
Outline: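 GH3.TRE-Luc rat pituitary cells carrying two TR response elements driving luciferase were plated for 4 h, given compound plus 1 nM T3 (final), and incubated 23.5 h at 37 C. ONE-Glo luminescence measured reporter inhibition; CellTiter-Fluor fluorescence tracked cytotoxicity.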

[12] = system: thyroid hormone receptor (rat, GH3 cells); assay: qHTS assay to identify small molecule agonists of the thyroid receptor (TR) signaling pathway (AID 743066; calls by dose curve)
[13] = qHTS assay to identify small molecule antagonists of the estrogen receptor alpha (ER-alpha) signaling pathway - cell viability counter screen (AID 743074; calls by dose curve;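 also: HEK293 cells carrying ER-alpha-UAS-bla reporter stimulated with 17beta-estradiol; nearly all actives have a fitted effect of over 45% in size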)
[14] = qHTS assay to identify small molecule antagonists of the estrogen receptor alpha (ER-alpha) signaling pathway using the BG1 cell line - cell viability counter screen (AID 743081);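 also: compound given together with 17beta-estradiol as the ER stimulus; series mostly up to about 70 µM; nearly all actives have a fitted effect of over 45% in size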
Aromatase (Homo sapiens) = Aromatase (Homo sapiens) (UniProt P11511); assay: qHTS assay to identify aromatase inhibitors (AID 743083)
Chain of Aromatase (Homo sapiens) (P11511 whole entry, looked up): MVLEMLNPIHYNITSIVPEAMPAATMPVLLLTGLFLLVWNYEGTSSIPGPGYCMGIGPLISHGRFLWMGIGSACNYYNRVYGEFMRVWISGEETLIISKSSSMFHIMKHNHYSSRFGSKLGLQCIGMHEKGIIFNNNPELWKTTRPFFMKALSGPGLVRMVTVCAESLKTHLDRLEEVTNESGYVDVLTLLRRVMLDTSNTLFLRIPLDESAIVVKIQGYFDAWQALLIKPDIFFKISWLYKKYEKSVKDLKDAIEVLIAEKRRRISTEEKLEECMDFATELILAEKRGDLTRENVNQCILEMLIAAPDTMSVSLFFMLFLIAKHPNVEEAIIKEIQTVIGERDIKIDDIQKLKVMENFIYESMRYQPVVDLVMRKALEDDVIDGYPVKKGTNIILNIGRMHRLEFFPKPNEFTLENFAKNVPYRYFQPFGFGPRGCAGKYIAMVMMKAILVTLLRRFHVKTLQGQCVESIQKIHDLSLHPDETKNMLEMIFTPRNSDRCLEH

[15] = qHTS assay for identifying genotoxic compounds that show differential cytotoxicity against isogenic chicken DT40 cell lines with known DNA damage response pathways - wild type cell line (AID 743012); also: nearly all actives have a fitted effect of over 60% in size
Outline: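 First, wild type DT40 cells were plated at 300 per well and equilibrated about 0.5 h at 37 C/5% CO2. Next, compounds in DMSO were added and exposure lasted 40 h. Finally, CellTiter-Glo was added for 30 min at room temperature and luminescence recorded.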

[16] = target: Estrogen receptor (Homo sapiens) (UniProt P03372); assay: qHTS assay to identify small molecule antagonists of the estrogen receptor alpha (ER-alpha) signaling pathway (AID 743069; active = well fitted curve in the direction sought with a large enough effect in the signal ratio in the repeat runs, not every such curve was filed as active; the % refers to the signal ratio)
Chain of Estrogen receptor (Homo sapiens) (P03372 whole entry, looked up): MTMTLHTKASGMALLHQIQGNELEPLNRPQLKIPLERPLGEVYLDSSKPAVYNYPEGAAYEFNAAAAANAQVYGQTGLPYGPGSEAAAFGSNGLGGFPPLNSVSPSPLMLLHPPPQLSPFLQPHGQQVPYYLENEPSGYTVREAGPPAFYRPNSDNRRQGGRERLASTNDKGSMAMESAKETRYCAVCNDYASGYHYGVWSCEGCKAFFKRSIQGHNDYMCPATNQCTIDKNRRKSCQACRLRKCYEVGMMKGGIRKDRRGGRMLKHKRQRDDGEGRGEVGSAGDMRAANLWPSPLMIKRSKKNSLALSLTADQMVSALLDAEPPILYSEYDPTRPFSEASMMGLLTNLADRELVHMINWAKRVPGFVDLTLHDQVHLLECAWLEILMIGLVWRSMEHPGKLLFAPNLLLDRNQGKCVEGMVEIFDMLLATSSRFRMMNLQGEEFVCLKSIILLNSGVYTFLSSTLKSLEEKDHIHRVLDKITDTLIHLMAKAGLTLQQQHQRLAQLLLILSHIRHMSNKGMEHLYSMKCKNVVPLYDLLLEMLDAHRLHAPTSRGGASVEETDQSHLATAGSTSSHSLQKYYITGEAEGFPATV
Outline: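 Estradiol-stimulated ER-alpha-UAS-bla HEK293 cells, 18 hr compound exposure at 37C. LiveBLAzer B/G substrate, 2 hr RT, fluorescence read.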

[17] = target: Estrogen receptor (Homo sapiens) (UniProt P03372); assay: qHTS assay to identify small molecule agonists of the estrogen receptor alpha (ER-alpha) signaling pathway (AID 743075; calls by dose curve;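 also: HEK293 GripTite cells with ER-alpha and UAS-driven beta-lactamase reporter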)
[18] = target: Estrogen receptor (Homo sapiens) (UniProt P03372); assay: qHTS assay to identify small molecule agonists of the estrogen receptor alpha (ER-alpha) signaling pathway using the BG1 cell line (AID 743079); also: nearly all actives have a fitted effect of over 20% in size
[19] = qHTS assay to identify small molecule antagonists of the estrogen receptor alpha (ER-alpha) signaling pathway using the BG1 cell line (AID 743080; calls by dose curve;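 also: BG1 cells stimulated with 17beta-estradiol alongside compound; series mostly up to about 70 µM; nearly all actives have a fitted effect of over 25% in size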)
Outline: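 After 5 days in phenol-red-free 10% charcoal-stripped FBS medium, BG1-Luc-4E2 cells were seeded, left 24 h at 37 C, co-treated with compounds and 17beta-estradiol for 21.5 h, then assayed for viability and luciferase.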

Measured: Potency

O=S(=O)(O)SSS(=O)(=O)O
not listed: [15] | [16] | [17] | [18] | [19]
inactive: all other assays above

Nc1ccc(S(=O)(=O)NC(=O)c2ccccc2)cc1
not listed: [2] | [5] | [6] | [7] | [9] | [19]
inactive: all other assays above

CC(C)COC(=O)CCCCC(=O)OCC(C)C
inactive: [1] | [15] | [3] | [4] | [8] | [10] | [11] | [12] | [13] | [14] | Aromatase (Homo sapiens)

O=C1OC(=O)c2cc(Oc3ccc4c(c3)C(=O)OC4=O)ccc21
not listed: [8] | [10] | [15]
inactive: all other assays above

CC1=CC[C@H](CC=O)C1(C)C
not listed: [2] | [5] | [6] | [7] | [9]
inactive: all other assays above

C[C@H]1O[C@H](O[C@H]2[C@H](O)[C@@H](O)[C@@H](O[C@H]3[C@H](O)[C@@H](O)[C@H](O)O[C@@H]3CO)O[C@@H]2CO)[C@H](O)[C@@H](O)[C@@H]1N[C@H]1C=C(CO)[C@@H](O)[C@H](O)[C@H]1O
inactive: [15] | [2] | [3] | [4] | [8] | [11] | [12] | [13] | [14] | Aromatase (Homo sapiens)

CCOC(=O)OCC/C(SC(=O)OCC)=C(\C)N(C=O)Cc1cnc(C)nc1N
inactive: [15] | [2] | [3] | [4] | [8] | [11] | [12] | Aromatase (Homo sapiens)

CCOC(=O)CC(CC(=O)OCC)(OC(C)=O)C(=O)OCC
inactive: [1] | [2] | [3] | [4] | [8] | [10] | [11] | [12] | [13] | [14] | Aromatase (Homo sapiens)

O=C(O)c1c(Cl)ccc(Cl)c1Cl
not listed: [5] | [6] | [7] | [9] | [12] | [15]
inactive: all other assays above
